Rows were chosen to be rich in hits. Some 8.7% of all compounds tested hit in one or more screens of this group.
G9a inh = blocks human histone lysine methyltransferase G9a; Q96KQ7; G9a H3K9 monomethylation, AlphaScreen, 2 h; Potency, µM (highest dose often 102 µM), actives largely listed as inhibitors; hit rate 8.8% among 350,000; note: nearly all actives have a fitted effect of over 75% in size
Target sequence (Q96KQ7 913-1193 limits assumed): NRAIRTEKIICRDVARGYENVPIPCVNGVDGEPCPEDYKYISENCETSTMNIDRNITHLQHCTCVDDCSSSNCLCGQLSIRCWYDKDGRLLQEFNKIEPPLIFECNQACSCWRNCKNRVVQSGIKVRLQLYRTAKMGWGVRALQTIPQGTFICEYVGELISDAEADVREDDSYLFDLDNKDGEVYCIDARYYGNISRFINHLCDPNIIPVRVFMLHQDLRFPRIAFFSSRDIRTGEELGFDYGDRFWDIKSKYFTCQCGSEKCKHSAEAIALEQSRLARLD
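Methyltransferase reactions run at room temperature for 2 h (20 nM enzyme, 500 nM biotin-H3K9 peptide, 20 uM SAM) after a 15 min compound preincubation; product detected by AlphaScreen beads and anti-H3K9me1 antibody.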
Sfp inh = inhibitors of Bacillus subtilis Sfp phosphopantetheinyl transferase; Q9F4F7; Biochemical Sfp PPTase activity, qHTS; Potency, µM, usual class: inhibitors; hit rate 3.5% among 310,000; AID 1490;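 note: the enzyme is Sfp with the accession as filed and its product quenches rhodamine fluorescence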
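Step 1, compound plus 15 nM Sfp-PPTase, 15 min, room temperature. Step 2, add rhodamine-CoA (5 uM) and BHQ-2-YbbR (12.5 uM). Step 3, read 525/598 nm fluorescence at 0 and 30 min.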
JMJD2A Tudor inh = inhibitors of human JMJD2A Tudor domain | AlphaScreen JMJD2A-Tudor / H3K4me3 peptide binding | Potency, µM (doses to about 114 µM), hits mostly inhibitors | hit rate 4.4% among 390,000; note: nearly all actives have a fitted effect of over 50% in size
BAZ2B inh = BAZ2B (human) inhibition. AlphaScreen BAZ2B-H3K14Ac peptide displacement. Potency, µM (highest dose often 114 µM), usual class: inhibitors. hit rate 4.4% among 360,000. AID 504333; note: nearly all actives have a fitted effect of over 60% in size
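Compounds, titrated to a top concentration of 110 uM, were incubated 30 min at room temperature with preformed BAZ2B/acetyl-K14 H3 peptide complex (50 nM each). Proximity signal was measured by AlphaScreen after 20 min with beads.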
HP1b binding inh = inhibitors of HP1-beta chromodomain binding to methylated histone tails | AlphaScreen HP1-beta / biotin-H3K9me3 peptide binding | Potency, µM (titrated, usually from 114 µM), usual class: inhibitors | P83916 | hit rate 0.56% among 390,000 | AID 540317; note: nearly all actives have a fitted effect of over 70% in size
Target sequence (P83916 whole entry, looked up): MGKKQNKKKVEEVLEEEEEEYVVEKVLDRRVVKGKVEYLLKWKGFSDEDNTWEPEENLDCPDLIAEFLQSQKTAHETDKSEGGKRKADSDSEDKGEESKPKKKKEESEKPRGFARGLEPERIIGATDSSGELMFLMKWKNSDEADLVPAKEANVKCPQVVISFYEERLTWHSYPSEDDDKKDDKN
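HP1-beta protein (50 nM final) preincubated 30 min at room temperature with biotinylated H3(1-18)K9me3 peptide (50 nM) in PBS pH 7.4, 0.01% Tween-20, then compound added for 30 min. AlphaScreen streptavidin donor/nickel chelate acceptor beads (10 ug/mL final), 30 min dark, luminescence read.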
ALOX12 inh = ALOX12 (human) lipoxygenase inhibition; P18054; hit rate 1.1% among 580,000; purified 12hLO, xylenol orange hydroperoxide absorbance; Potency, µM (series often up to 108 µM), hits mostly inhibitors
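Purified human 12hLO at 150 nM in 25 mM Hepes, 0.01% Triton X-100, pH 7.0, preincubated 15 min at room temperature with compound. Reaction started with 40 uM arachidonic acid, 30 min at room temperature. Hydroperoxide measured by Fe-xylenol orange, 573/405 nm absorbance ratio.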
A number is an active result; [ ] = another dose, or the depositor's remark. Calls come from the whole dose curve; as a rule, active = well fitted curve in the direction sought with a large enough effect; inconclusive = small, poorly fitted or top-dose-only effect, or another doubt; inactive = no such curve, though single readings can be large; an effect the other way counts as inactive or inconclusive.

What do the screens show for `CC(C)C(NC(=O)C1O[C@@H]2OC(C)(C)O[C@@H]2[C@H]2OC(C)(C)O[C@@H]12)C(=O)O` (stereo partly specified)?
ALOX12 inh: inactive

How did COc1ccc(-c2noc(CN3CCCC(C(=O)Nc4ccc(-c5ccno5)cc4)C3)n2)cc1OC (stereo unspecified) do in these assays?
ALOX12 inh: inactive

What do the screens show for `CCOC(=O)C1(CCOc2ccccc2)CCN(Cc2cccc(OC)c2O)CC1`?
Sfp inh: inactive; JMJD2A Tudor inh: inconclusive; BAZ2B inh: inactive; HP1b binding inh: inactive; ALOX12 inh: 7.08µM

Results for Cc1cc(C)n2nc(C(=O)N3CCCC4(CNC(=O)O4)C3)cc2n1 (stereo unspecified) ?
ALOX12 inh: inactive

How did CCn1c(O)c(N=NC(=O)CNc2cccc(C)c2)c2ccccc21 do in these assays?
G9a inh: inactive; Sfp inh: inactive; JMJD2A Tudor inh: inconclusive; BAZ2B inh: inconclusive; HP1b binding inh: inactive; ALOX12 inh: inactive

Results for COc1ccc2cc(/C=C/C(=O)c3ccco3)c(Cl)nc2c1 ?
G9a inh: 50µM; Sfp inh: inactive; BAZ2B inh: inactive

Results for CC(CNC(=O)NCc1cccs1)N1CCOCC1 (stereo unspecified) ?
ALOX12 inh: inactive

What do the screens show for `COc1ccc2cc(CNC(=O)CNC(=O)c3ccc(C)cc3)ccc2c1`?
ALOX12 inh: inactive

Results for COc1ccc(C(=O)NCC(=O)N2CCCCCNC(=O)CC2c2ccccc2)cc1 (stereo unspecified) ?
ALOX12 inh: inactive

What do the screens show for `CC(=O)N(C)c1ccc(NS(=O)(=O)Cc2ccccc2)cc1`?
G9a inh: 56.2µM; Sfp inh: inactive; JMJD2A Tudor inh: inactive; BAZ2B inh: inactive; HP1b binding inh: inactive; ALOX12 inh: inactive

What do the screens show for `COc1ccc(NCC(=O)Nc2ccc(Br)cc2F)c(OC)c1`?
Sfp inh: inactive; JMJD2A Tudor inh: 56.2µM; BAZ2B inh: 39.8µM; HP1b binding inh: inconclusive; ALOX12 inh: inactive

How did CC(=O)c1ccc(Nc2nc(=O)c3cccnc3s2)cc1 do in these assays?
G9a inh: inconclusive; Sfp inh: inactive; JMJD2A Tudor inh: inactive; BAZ2B inh: inactive; HP1b binding inh: inactive; ALOX12 inh: inactive

Results for Cc1cccc(-c2nc(=S)c3c(n2Cc2ccco2)CCCC3)c1 ?
G9a inh: inconclusive; Sfp inh: 20µM; JMJD2A Tudor inh: inactive; BAZ2B inh: inactive; HP1b binding inh: inactive; ALOX12 inh: inactive

What do the screens show for `COc1ccccc1-c1noc(CCCC(=O)Nc2ccc(S(=O)(=O)N3CCC(C)CC3)cc2)n1`?
ALOX12 inh: inactive

How did CC(=O)N(C)C1=C(O)c2ccccc2C(=O)C1=O do in these assays?
G9a inh: 79µM; Sfp inh: inactive; JMJD2A Tudor inh: inactive; BAZ2B inh: inconclusive; HP1b binding inh: inactive; ALOX12 inh: inactive

What do the screens show for `CC1(C)CCC(=O)c2ccccc21`?
JMJD2A Tudor inh: inactive; HP1b binding inh: inactive; ALOX12 inh: inactive

How did O=C1C=C(C2CCCCC2)C(=O)c2ccccc21 do in these assays?
JMJD2A Tudor inh: 40µM; HP1b binding inh: inconclusive; ALOX12 inh: 45µM

How did Cc1ccc(-c2cc(C(=O)N(C)CC(=O)Nc3ccccc3Br)c3ccccc3n2)o1 do in these assays?
G9a inh: 8.91µM; JMJD2A Tudor inh: inconclusive; BAZ2B inh: inactive; HP1b binding inh: inactive; ALOX12 inh: inconclusive

Results for O=C(Nc1nnc(Cc2ccccc2)s1)c1cccnc1 ?
G9a inh: inactive[0.501 µM]; Sfp inh: inactive; JMJD2A Tudor inh: inactive; BAZ2B inh: inactive; HP1b binding inh: inactive; ALOX12 inh: inactive

What do the screens show for `Cn1ccc2c(C(=O)NCc3cccnc3)nc(-c3cnn(Cc4ccccc4)c3)cc21`?
ALOX12 inh: inactive

What do the screens show for `COc1ccc(C(=O)Nc2nnc(C(C)C)s2)cc1OC`?
G9a inh: inactive; JMJD2A Tudor inh: inactive; BAZ2B inh: inactive; HP1b binding inh: inactive; ALOX12 inh: inactive

What do the screens show for `CNC(=O)c1ccc(NC(=O)c2nsc3ccccc23)cc1`?
G9a inh: inactive; JMJD2A Tudor inh: inactive; BAZ2B inh: inactive; HP1b binding inh: inactive; ALOX12 inh: inactive

What do the screens show for `COc1cccc2c(=O)c(C(=O)O)c[nH]c12`?
G9a inh: 22.4µM; Sfp inh: inactive; JMJD2A Tudor inh: 79.4µM; BAZ2B inh: inconclusive; HP1b binding inh: inactive; ALOX12 inh: inactive

How did Cc1ccc(-c2nc(S(=O)(=O)c3ccc(C)cc3)c(SCC(=O)Nc3ccc(F)cc3)o2)cc1 do in these assays?
G9a inh: inactive; JMJD2A Tudor inh: inactive; BAZ2B inh: inactive; HP1b binding inh: inactive; ALOX12 inh: inconclusive

How did Cn1c(/C=C/c2ccccc2)nc2ccccc21 do in these assays?
G9a inh: inactive; Sfp inh: inactive; JMJD2A Tudor inh: inactive; BAZ2B inh: inactive; HP1b binding inh: inactive; ALOX12 inh: inactive

What do the screens show for `CCCCN(CCCC)CC(O)Cn1cc(/C=C/C(=O)c2ccccc2)c2ccccc21` (stereo unspecified)?
G9a inh: inconclusive; JMJD2A Tudor inh: inconclusive; BAZ2B inh: inactive; HP1b binding inh: inactive; ALOX12 inh: 44.7µM

Results for COCC[N+]1(C)CCCCC1 ?
G9a inh: 4.5µM; Sfp inh: inactive; JMJD2A Tudor inh: inconclusive; BAZ2B inh: inactive; HP1b binding inh: inactive; ALOX12 inh: inconclusive

Results for COc1ccc(CCCc2n[nH]c(=S)n2C)cc1C ?
G9a inh: 11.2µM; Sfp inh: inactive; JMJD2A Tudor inh: 5.62µM; BAZ2B inh: inactive; HP1b binding inh: inconclusive; ALOX12 inh: inconclusive

Results for Nc1ccc2nc(SCc3cccc(F)c3)sc2c1 ?
G9a inh: 45µM; Sfp inh: inactive; JMJD2A Tudor inh: inactive; HP1b binding inh: inactive; ALOX12 inh: inactive

How did CC(=O)c1sc2nc(-c3ccco3)ccc2c1N do in these assays?
Sfp inh: 22.4µM; JMJD2A Tudor inh: 79.4µM; BAZ2B inh: 50.1µM; HP1b binding inh: inconclusive; ALOX12 inh: inconclusive

What do the screens show for `CCc1ccc2[nH]c(C(=O)N(C)c3ccc(F)cc3F)cc2c1`?
G9a inh: 39.8µM; Sfp inh: inconclusive; JMJD2A Tudor inh: inactive; BAZ2B inh: inactive; HP1b binding inh: inactive; ALOX12 inh: inactive

What do the screens show for `CCC(=O)N1CCCCCCNC(=O)CC1c1ccccc1` (stereo unspecified)?
ALOX12 inh: inactive

What do the screens show for `Cc1c(N=C2Nc3cccc4cccc2c34)c(=O)n(-c2ccccc2)n1C`?
G9a inh: inactive; Sfp inh: inactive; JMJD2A Tudor inh: inactive; BAZ2B inh: inactive; HP1b binding inh: inactive; ALOX12 inh: inactive

Results for Cc1ccc(N2C(=O)[C@@H]3[C@H](C2=O)C2c4ccccc4C=CN2[C@@H]3C(=O)c2ccco2)c(C)c1 (stereo partly specified) ?
G9a inh: inactive[2.33 µM]; Sfp inh: inconclusive; JMJD2A Tudor inh: inconclusive; BAZ2B inh: inactive; HP1b binding inh: inactive; ALOX12 inh: 14µM

What do the screens show for `O=C(O)CCC(=O)Nc1ccc(F)cc1`?
G9a inh: inactive; Sfp inh: inactive; JMJD2A Tudor inh: inactive; BAZ2B inh: inactive; HP1b binding inh: inactive; ALOX12 inh: inactive

What do the screens show for `COc1ccc(OC)c(/C=N/NC(=O)CCN2CCN(C(c3ccccc3)c3ccccc3)CC2)c1`?
G9a inh: 10µM; Sfp inh: inactive; JMJD2A Tudor inh: inconclusive; BAZ2B inh: inconclusive; HP1b binding inh: inactive; ALOX12 inh: inactive

High-throughput results as filed in PubChem.
